High-throughput results (PubChem BioAssay)
This excerpt belongs to a sample that is enriched for hits.
Pf Dd2 growth – qHTS Primary assay for Inhibitors of Plasmodium falciparum Dd2 growth in vitro | P. falciparum Dd2 growth, SYBR Green, 72 h | Potency, µM (highest dose often 28.9 µM), inactives show at the top dose activity, negative = inhibition, usual class: inhibitors | hit rate 4.3% among 120,000; active means well fitted inhibition curve with a large enough effect;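 further: plate controls were DMSO vehicle for no effect and reference drug for full effect; nearly all actives have a fitted effect of over 65% in size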
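Readout: SYBR Green fluorescence, 485 nm excitation, 535 nm emission, after ~16 h lysis at 37C. Before that, Dd2-infected red cells (2.5% hematocrit) grew 72 h with compound, 29 uM top final concentration.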
* hit, by the source's call; i = inactive; [ ] = another dose, or the depositor's remark. Potency means the concentration at half of the fitted maximal effect.

SMILES | Pf Dd2 growth
COCCN1CCCCCC(O)c2cc(C(=O)N3CCN(C(C)C)CC3)ccc21 (configuration not stated) | i
CC(C)N(C(=O)Cn1cc(S(=O)(=O)Cc2ccc(Cl)cc2)c2ccccc21)C(C)C | i[5.79 µM]
COc1cc(=O)n2c(c1C(=O)NCc1ccc(F)cc1)CCCC2 | 13.8%
CC(Oc1ccccc1)C(=O)N1CCC(n2cc(-c3nc(C4CC4)no3)nn2)C1 (configuration not stated) | i
NC(=O)[C@@H]1CN(C(=O)CCn2cccn2)C[C@H]1COc1ccccc1 | -7.1%
Cc1ccc(-c2nc3n(n2)C(c2ccccc2C)C=C(c2ccc(Cl)cc2)N3)cc1 (configuration not stated) | 5.01µM*
O=C(c1ccccc1)N1C[C@@H](CO)[C@H](c2nc(-c3ccncc3)no2)C1 | -8.3%
COc1cccc(CN2Cc3cc(NC(=O)Cc4ccccc4)ccc3OCC2=O)c1 | -13.3%
CCn1c(C)c(C)c2cc(C(=O)NCc3ccc(F)cc3)ccc21 | i
CCOC(=O)N1CCc2c(sc3c2c(=O)n(Cc2ccccc2)c(=O)n3CC(=O)Nc2cccc(CC)c2)C1 | 7.08µM*
CCc1nc2c(c(-c3ccc(OC)cc3)n1)CCN(C(=O)c1ccccc1)CC2 | -22.5%
CCn1cc2nc(SCc3cccc(C(F)(F)F)c3)n(Cc3ccc(C)cc3)c(=O)c2n1 | 10µM*
COc1ccc(CNC(=O)C[C@@H]2CCNC[C@@H]2Cc2cc(CC3CCCCC3)on2)cc1 | 11.2µM*
CCN1c2cc(C(=O)Nc3ccc(C)c(Cl)c3)ccc2C(=O)N2CCCC21 (configuration not stated) | -22.3%
Cc1ccc(NC(=O)N2CCCCCCNC(=O)CC2c2ccccc2)cc1C (configuration not stated) | -5.6%
CCOC(=O)c1c(NC(=O)COc2ccc(Cl)cc2C)sc2c1CCCCC2 | -6.9%
Cc1ccc(C(=O)NC2CC(=O)N(CCCc3ccccc3)C2)s1 (configuration not stated) | i
COc1ccc(CC(=O)Nc2ccc(=O)n3c2[C@@H]2C[C@@H](CN(C(=O)Nc4ccc(F)cc4)C2)C3)cc1 | 14.2%
CN(C)S(=O)(=O)NCC1CCCN(C(=O)Cc2ccc3c(c2)OCO3)C1 (configuration not stated) | 10.6%
Cc1ccc(NC(=O)N2C[C@@H](F)C[C@H]2C(=O)N2CCc3ccccc3C2)cc1C | -19.8%
CCCCNc1cc(N2CCN(C3CCCCC3)CC2)c2noc3c2c1C(=O)c1ccccc1-3 | 2.51µM*
COC1CCC12CCN(C(=O)C1CC1)CC2 (configuration not stated) | 31.4%
COc1cc(Cl)ccc1-c1cccc(COc2cnc3c(ccn3CC(=O)O)c2)c1 | i
CCC1=C(C(=O)OC)C(c2ccccc2C)N2C(CC(=O)NCC3CC3)=CSC2=N1 (configuration not stated) | -12.9%
CC1(c2ccccc2)N(Cc2ccccc2C#N)C(=O)OC12CCN(C(=O)Cc1cccc(F)c1)CC2 (configuration not stated) | 11.2µM*
SMILES | Pf Dd2 growth
Cc1nn(C)c(C)c1S(=O)(=O)N(CC(=O)NCCc1ccc(Cl)cc1)c1ccc(C(C)C)cc1 | 11.2µM*
COc1ccc(Cl)cc1NC(=O)N1CC(=O)Nc2sc3c(c2C1c1ccccc1)CCCC3 (configuration not stated) | 11.2µM*
CC(=O)Nc1ccc(NC(=O)c2ccc3c(c2)CCN3S(=O)(=O)c2ccc(Cl)cc2)cc1 | i
Cc1nc2ccc(C(=O)N3CCCn4nc(CO)cc4C3)cc2o1 | -0.4%
CC(C)NC(=O)CC[C@@H]1CNC(=O)[C@@H]2C[C@H](NCc3ccc(CO)o3)CN12 | 21.0%[44.1 µM]
O=C1CC(c2ccccc2)N(C(=O)CNC(=O)Cn2c(=O)oc3ccccc32)CCCCCCN1 (configuration not stated) | 10µM*
CC(C)c1ccc(NS(=O)(=O)c2cc(Br)cc3c2N(C(=O)C2CC2)CC3)cc1 | -13.6%
Cc1ccc(OC2CN(C(=O)c3ccc(F)cc3)C2)cc1C | -30.2%[44.1 µM]
COc1ccccc1CC(=O)N1CC[C@@H](NC(=O)c2cnccn2)[C@H](O)C1 | 5.5%
CCOc1ccc(NC(=O)N(Cc2cn(CC)c3ccccc23)C2CCCCCC2)cc1 | 10µM*
O=C(CN1CCCCCC1)N1CCC2(CC1)CN(Cc1ccccc1)CC2CO (configuration not stated) | i
CNC(=O)[C@@H]1CN(C(=O)c2cscn2)C[C@H]1c1nc(COC)no1 | 19.7%
CC1=C[C@@H](CNC(=O)CC(C)(C)CC(=O)O)[C@H](C(C)C)C[C@H]1Cc1nc2ccncc2[nH]1 | 2.0%
COc1ccc(-c2nc(-c3nnn4c3COC(c3ccccc3Cl)C4)no2)cc1F (configuration not stated) | i
COc1ccc(C(=O)N[C@@H]2CCC[C@@H]2C(=O)N2CCN(Cc3ccc(F)cc3)CC2)cc1 | -18.5%
Cc1cc(C)c(CNC(=O)c2nc(-c3ccccc3)cc3c2ccn3C(C)C)c(=O)[nH]1 | i
O=C(NCCC1=CCCCC1)C1CCN(c2cnc3nccnc3c2)CC1 | -9.2%
O=c1c2nc(-c3ccc(O)c(F)c3)ccc2ncn1-c1ccccc1 | 12.6µM*
Cc1cc(CN2CCN(c3cccc(C)c3C)CC2)cs1 | -19.5%
COc1ccccc1-c1nnc2n1C(C(=O)NCc1ccc(F)cc1)CC2 (configuration not stated) | 3.98µM*
CC(=O)Nc1ccc(CN2CCOC[C@H]2c2ncc(-c3ccc(F)cc3F)[nH]2)cc1 | i
COc1ccccc1OCc1cc(C(=O)NC(CO)C(C)C)n[nH]1 (configuration not stated) | -3.1%
COc1ccccc1-c1ccc2ncc(Nc3ccc(CCO)cc3)n2n1 | i
COc1ccc(N2CCN(CCCNC(=O)c3cc(Nc4ccc(OC)cc4OC)nc4ccccc34)CC2)cc1 | -11.8%
COc1ccc(CN2CCc3nc(C(=O)NCCOc4ccccc4)oc3CC2)cn1 | i
SMILES | Pf Dd2 growth
CN(Cc1ccccc1)C(=O)[C@@H]1Cc2nc[nH]c2CN1C | -20.8%[44.1 µM]
NC(=O)c1nc(Nc2ccccc2)sc1NC(=O)c1c(F)cccc1F | 52.7%
COc1cccc(N2C(=O)NC(=NC3CCCC3)C23CCN(C(=O)c2ccccc2F)C3)c1 (configuration not stated) | -6.0%
Cc1cccc(-n2ncc3c(N4CCN(c5ccccc5)CC4)ncnc32)c1 | 44.0%
CCCCNC(=O)CC(c1ccc(OC)cc1OC)c1c[nH]c2c(CC)cccc12 (configuration not stated) | i
CCS(=O)(=O)N1CCC2(CC1)CN(C1CCC1)CC2COC (configuration not stated) | -21.5%
O=C(Nc1cccc(Cl)c1)C1=NO[C@@H]2CN(c3ccccn3)C[C@H]12 | -22.7%[44.1 µM]
CCOC(=O)c1ccccc1NC(=O)CN1C(=O)NC2(CCOCC2)C1=O | 48.9%
COc1ccc(C(=O)NCCn2cc(SCC(=O)Nc3ccc(C)cc3)c3ccccc32)cc1 | -28.0%
COCC1CN(C2CCC2)CC12CCN(C(=O)Cc1ccccc1F)CC2 (configuration not stated) | 5.62µM*
Cc1ccc(C2Cn3nnc(C(=O)N4CCC(C(=O)NCc5ccco5)CC4)c3CO2)cc1 (configuration not stated) | -18.6%
O=C(CC(c1cccc(O)c1)c1ccccc1Cl)NCc1cccnc1 (configuration not stated) | -3.8%
Cc1cnc(C(=O)N2CCCC(c3nc(C4CCOCC4)no3)C2)cn1 (configuration not stated) | 26.9%
Cc1c(CC(=O)NC2CCOCC2)c2c(n1Cc1ccc(F)cc1)CCCC2=O | -13.0%
O=C(O)CCn1ncc2cc(OCC3CCN(C(=O)CCC(F)(F)F)CC3)ccc21 | i
CN(C1CCc2nn(C)c(=O)n2CC1)S(=O)(=O)c1ccc(Cl)s1 (configuration not stated) | 14.6%
CN(C)CCN(C)Cc1cn(Cc2ccccc2)nc1-c1ccc2c(c1)OCO2 | 10µM*
CCn1cc(CN2CCC(N3C(=O)C4(CCCCC4)C3c3ccncc3)CC2)cn1 (configuration not stated) | -3.9%
O=C(C1CCCO1)N1CCc2[nH]nc(C(c3ccccc3)c3ccccc3)c2C1 (configuration not stated) | -22.4%
CC(C)CC(=O)NC1CCCc2c1[nH]c1c(Cl)cccc21 (configuration not stated) | -22.4%
CCOc1ccc(-n2c(-c3ccccc3)c(C)n3c4c(=O)n(C)c(=O)n(C)c4nc23)cc1 | -7.4%
O=C(c1cccnc1OC1CCN(S(=O)(=O)c2ccccc2F)C1)N1CCOCC1 (configuration not stated) | i
O=C(c1ccc(CN2C(=O)NC3(CCS(=O)(=O)CC3)C2=O)cc1)N1CCSCC1 | -1.7%
CCN1CCSc2ccc(C(=O)NCc3ccc(OC(C)C)cc3)cc21 | 17.5%
O=C1Nc2ccccc2CN(Cc2ccc(Cl)cc2)C12CCNCC2 | 7.08µM*
